# Screening data deposited in PubChem by National Center for Advancing Translational Sciences (NCATS).
# Compounds with a hit are over-represented: about 19% of the library has one in this group of screens.
# uPA surface inh = blocks generation of uPA at the cell surface; cell surface uPA generation assay, qHTS; Potency, µM (titrated, usually from 38.3 µM), most hits filed as inhibitors; 0.31% of 330,000 active; AID 540303; active = well fitted inhibition curve with a large enough effect; inconclusive = small, poorly fitted or top-dose-only effect; inactive = no such curve, though single readings can be large or run the other way; tested in mouse RAW 264.7 cells; note: nearly all actives have a fitted effect of over 55% in size
# HT1080 IDH1KD tx = HT-1080 IDH1 knockdown cell toxicity (counter line) | HT-1080 IDH1 knockdown viability, ATP luminescence, 48 h | Potency, µM (series often up to 46.1 µM), actives largely listed as cytotoxic | 2% of 360,000 active | AID 686971
#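 In this qHTS, HT-1080 cells depleted of IDH1 are exposed for 48 h at 37 °C to compound titrations. Toxicity is scored from CellTiter-Glo luminescence, with DMSO as full viability and medium alone as none.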
# DT40 TDP1 CPT = DT40-hTDP1 cell growth loss with CPT. 12% of 420,000 active. chicken DT40 Tdp1-/-;hTDP1 cells + 20 nM CPT, ATP luminescence, 48 h. Potency, µM (highest dose often 46.2 µM), most hits filed as inhibitors. AID 686979; note: nearly all actives have a fitted effect of over 55% in size
#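 Chicken DT40 Tdp1-/- cells stably complemented with human TDP1 were seeded at 400 cells/well in medium containing 20 nM camptothecin, exposed to pin-transferred compounds, and grown at 37 °C for at least 48 hr. Viability was read as ATP luminescence.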
# IL1B secr inh = inhibitors of inflammasome signaling (IL-1 beta secretion); THP-1 LPS/ATP IL-1B secretion, AlphaLISA, 16 h; active compounds read low; activity change, % at 57.5 µM; 4.7% of 360,000 active; AID 743279; in the data active = activity change below about -50%; inconclusive = mostly about -30% to -49%
#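 Secreted IL-1B measured by AlphaLISA bead assay after 16 h compound exposure of THP-1 cells; compounds (final up to 57.5 uM) added 1 h before LPS (250 ng/mL) and ATP (1.25 mM) stimulation; lower signal means less secretion.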
# DT40 TDP1 no CPT = qHTS for Inhibitors of human tyrosyl-DNA phosphodiesterase 1 (TDP1): qHTS in cells in absence of CPT. Potency, µM (top dose mostly 46.2 µM), actives largely listed as inhibitors. DT40 Tdp1-/- hTDP1 cells, no CPT, ATP luminescence, 48 h. 15% of 420,000 active; note: nearly all actives have a fitted effect of over 55% in size
#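 Seeded 400 DT40-hTDP1 cells/well (vehicle DMSO, no 20 nM CPT); pinned compounds; ≥48 hr at 37 °C; CellTiter-Glo luminescence as viability measure.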
# HT1080NT lethal = kills 2HG-producing HT-1080-NT fibrosarcoma cells | 1.6% of 360,000 active | Potency, µM (series often up to 46.1 µM), most hits filed as cytotoxic | HT-1080-NT fibrosarcoma viability, CellTiter-Glo ATP luminescence, 48 h;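 note: NT is the 2HG producing partner of a matched IDH1 knockdown line; nearly all actives have a fitted effect of over 55% in size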
#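 HT-1080-NT fibrosarcoma cells (2HG-overproducing), 750 cells/well in RPMI with 5% FBS, dosed after 2 h and incubated 48 h at 37C. CellTiter-Glo luminescence normalized to DMSO and no-cell wells; concentration-response curves fitted and classed.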
# Hits are given with their value; - = inactive; ? = inconclusive; . = not tested or not shown; [ ] = another dose, or the depositor's remark. Unless noted, calls come from the whole dose curve; as a rule, active = well fitted curve in the direction sought with a large enough effect; inconclusive = small, poorly fitted or top-dose-only effect, or another doubt; inactive = no such curve, though single readings can be large; an effect the other way counts as inactive or inconclusive.
SMILES,uPA surface inh,HT1080 IDH1KD tx,DT40 TDP1 CPT,IL1B secr inh,DT40 TDP1 no CPT,HT1080NT lethal
COc1ccc(OC)c(CNC(=O)c2cnc3c(C)cccn3c2=O)c1,.,.,-,.,-,.
Cc1ccc(OCC(=O)Nc2ccccc2N2CCOCC2)c(C)c1,-,-,18µM,-,?,-
COc1ccc(C)cc1NC(=O)CN(C)S(=O)(=O)c1ccc2c(c1)CC(C)N2C(C)=O (stereo not drawn),?,-,23µM,-,?,-
CSc1ccc(CCNC(=O)C2CCCN(S(=O)(=O)N3CCOCC3)C2)cc1 (stereo not drawn),-,-,-,-,-,-
Oc1ccc(N=Nc2ccccc2)cc1,-,-,?,-,?,-
Cc1cc(C)cc(NC(=O)COc2coc(CN3CCc4ccccc43)cc2=O)c1,-,?,?,-,?,?
COc1ccc(C(=O)/C=C/c2ccc(OC)c(Cn3nnc4ccccc43)c2)cc1,-,-,18.4µM,?,20.6µM,-
Cc1cc(Nc2cccc(Cl)c2)nc2ccc(NC(=O)Cc3c(F)cccc3Cl)cc12,.,.,13µM,.,7.31µM,.
O=C(NCCC(NS(=O)(=O)OCC(Cl)(Cl)Cl)c1ccccc1)C(F)(F)F (stereo not drawn),-,-,?,-,?,-
COc1ccc(-c2nc(C#N)c(N3CCC(C)CC3)o2)cc1,-,-,?,-52,13µM,-
Cc1cc(S(=O)(=O)ON2C(=O)c3ccccc3C2=O)ccc1F,-,-,3.26µM,-,2.06µM,-
CCc1ccc(CNC(=O)CCCn2c(=O)c3cccn3c3cccnc32)cc1,-,-,16µM,?,?,-
COCCNC(=O)C1(C)CCCN(C(=O)c2cc(C)oc2C)C1 (stereo not drawn),.,-,-,-,-,-
CCOC(=O)c1oc2ccc(S(=O)(=O)n3nc(-c4ccc(C)cc4)cc3N)cc2c1C,-,-,12µM,-,16µM,-
O=[N+]([O-])c1ccc(-c2c(-c3ccccc3)ncc3ccc(F)cc23)cc1,-,-,?,-,?,-
Cc1cc(C)c(NC(=O)CNC(=O)c2ccccc2OCc2c(C)noc2C)c(C)c1,-,-,-,-,-,-
C[C@@H]1CC=C[C@H]2[C@H]1C(=O)N(Cc1ccccc1)[C@H]2c1cccc([N+](=O)[O-])c1,-,-,21µM,-,23µM,-
COc1cccc(C(NC(C)=O)c2nc(-c3ccccc3)cs2)c1 (stereo not drawn),.,-,?,-,?,-
CCN(CC)S(=O)(=O)c1ccc2oc(SCC3CN=C(c4ccc(OC)cc4)S3)nc2c1 (stereo not drawn),-,?,?,-,16µM,-
Cc1ccc(S(=O)(=O)NC(C)CCc2ccccc2)cc1 (stereo not drawn),-,-,?,-,-,-
CCCCC(=O)N(C)c1c(CC)nc2c(OCC(N)=O)cccn12,.,-,-,-,-,-
Cc1cccc(C(=O)NCCC(=O)Nc2ccc(C)c(F)c2)c1,-,-,-,-,?,-
COc1ccc(/C=C(/NC(=O)c2ccccc2)C(=O)N/N=C/c2cccs2)cc1OC,-,-,-,-,-,-
CNS(=O)(=O)c1cn(CC(=O)N2CCN(c3ccccc3F)CC2)cc1S(=O)(=O)NC,.,.,-,.,-,.
CNC(=S)N/N=C/c1cn(CCOc2cccc(OC)c2)c2ccccc12,-,-,8.2µM,-,13µM,-
SMILES,uPA surface inh,HT1080 IDH1KD tx,DT40 TDP1 CPT,IL1B secr inh,DT40 TDP1 no CPT,HT1080NT lethal
Cc1ccc(-c2nc(Nc3ccc(O)cc3)c3ccccc3n2)cc1,-,20.6µM,?,-87.8,20.6µM,20.6µM
COc1ccc(CC(=O)NCc2cccs2)cc1,-,?,23µM,-,15µM,-
CN(C(=O)c1cc2c(s1)-c1ccc(Cl)cc1SC2)c1cccc(C(F)(F)F)c1,.,.,14.6µM,.,16.4µM,.
COc1ccc(C(=O)Nc2ccc(NC(=O)c3cccc(OC)c3)cn2)cc1,-,?,?,-,-,21µM
COCCNC(=O)c1cc2c(c(-c3cccc(C#Cc4ccc(OC)c(OC)c4)c3)n1)[C@@H](CCO)N(S(=O)C(C)(C)C)C2 (stereo partly drawn),.,?,?,-,?,?
CCCN1CCN(CC(=O)NCC(=O)Nc2cccc(C)c2C)CC1,-,-,-,-,-,-
CC(=O)C1=NN(c2ccc(Cl)cc2)C(c2ccc3c(c2)OCO3)N(C(C)=O)N1C (stereo not drawn),?,-,?,-,?,-
Cc1cccc(OCC(=O)NCc2ccc3c(c2)CCN3C(=O)c2ccccc2)c1,.,.,?,.,23µM,.
COc1ccc(/C(C)=N/NC(=O)CNC(=O)c2cccnc2)cc1,-,-,-,-,-,-
CN(CC(=O)NCc1ccc(F)cc1)CC(=O)Nc1ccc(Cl)c(C(F)(F)F)c1,?,?,23µM,-69,21µM,?
O=C(CCc1ccccc1)N1CCN(c2ccc([N+](=O)[O-])cc2)CC1,-,-,?,-,23.1µM,-
COC(=O)c1ccc(C(=O)N2CCCCCC2(C)C(=O)NC(C)C)cc1 (stereo not drawn),.,-,?,-,-,-
O=C(NCC(c1ccco1)N1CCCC1)c1cccc(S(=O)(=O)N2CCOCC2)c1 (stereo not drawn),-,-,-,-,-,-
CCOc1ccc(-n2c(SCC(=O)N3CCc4ccccc43)nnc2-c2c[nH]c3ccccc23)cc1,-,-,?,-,?,-
Cc1ccc(Cn2c(CNC(=O)c3cccc(C)c3)nc3ccccc32)cc1,.,.,-,.,?,.
Cc1cc2oc(=O)cc(CN3CCN(c4ccccc4)CC3)c2cc1Cl,.,-,-,-,-,-
COc1cc(Cl)ccc1NC(=O)COc1ccccc1C(=O)N1CCN(c2ccc(O)cc2)CC1,-,-,23µM,-,23µM,-
COC(=O)CSc1nc(N2CCCCC2)c2c(c1C#N)CCCC2,-,-,?,-,23µM,-
COC(=O)c1ccc(C(=O)N2CCCC(C)(C(=O)NS(=O)(=O)C3CC3)C2)cc1 (stereo not drawn),.,-,?,-,1.5µM,-
CCOc1cccc2sc(N3CCN(C(=O)C(C)(C)C)CC3)nc12,.,.,?,.,20.6µM,.
O=C(O)c1ccc(Cl)c(S(=O)(=O)NCc2cccnc2)c1,-,-,-,-,?,-
COC(=O)c1sccc1NC(=O)c1cc2c(s1)CCCC2,-,-,-,-,10µM,-
CNC(=O)N(O)C1N(/N=C/c2ccc(C)cc2)C(=S)SC1(C)C (stereo not drawn),-,-,-,-,-,-
